Results on 40 molecules are retold here after PubChem BioAssay (Tox21).

Where “and” joins values, the source holds several entries; their conditions need not be identical. Identical values can stand only once. Results filed as inconclusive are left out. Entries that show only a call come without a potency. The source holds several records for some structures; these can differ, active in one and inactive in another. Calls of active or inactive are those of the source. Calls come from the whole dose curve; as a rule, active = well fitted cell-killing curve with a large enough effect in the repeat runs; inconclusive = weak or mixed curves; inactive = flat fitted curve, though single readings scatter.
Potency is the fitted concentration of half-maximal effect.

The assay can be described thus: qHTS assay to identify small molecule antagonists of the estrogen related receptor (ERR) signaling pathway from Tox21 library - cell viability counter screen (AID 1224834). Note: nearly all actives have a fitted effect of over 30% in size. As to conditions: ERR reporter cells viability, CellTiter-Fluor, 17.5 h; series mostly up to 92.4 µM. From the text: National Center for Advancing Translational Sciences [NCATS]
NIH Chemical Genomics Center [NCGC]
U.S. Environmental Protection Agency [EPA]
National Institutes of Environmental Health Sciences [NIEHS]
National Toxicology Program [NTP]
U.S. Food and Drug Administration [FDA]
Estrogen related receptors (ERRs), the first orphan nuclear receptors discovered, play an important role in the control of cellular energy metabolism. ERRs are required for high-energy production in response to the environmental challenges. ERR-alpha was also identified as an adverse marker for breast cancer progression; ERR-alpha-positive tumors have a poor prognosis. To screen and to identify environmental compounds that perturb the ERR signaling pathways could provide valuable information for potential therapeutic or preventive measures in the treatment of metabolic disease. To differentiate true ERR antagonists or agonist from cytotoxic substances, the assay is multiplexed with cell viability assay.
Tox21 Assay Protocol Summary:
The ERR cells were dispensed at 2,000 cells/5 ul/well in 1536-well white plates using a Multidrop dispenser. After the assay plates were incubated at a 37 C/5% CO2 incubator for 6 hours, 23 nL of compounds dissolved in DMSO, positive and negative controls or DMSO only was transferred to the assay plate by a pin tool. The plates were incubated at 37 C for 17.5 hours. 1 ul/well of CellTiter-Fluor reagent was added into the assay plates using a Flying Reagent Dispenser. After 30-minute incubation at 37 C/5% CO2, the fluorescence intensity in the plates was measured using a ViewLux plate reader.
For `O=c1nc(O)n(Cl)c(=O)n1Cl`, the Potency entry is “inactive”.

Turning to `CCCC[N+]1(C)CCCCC1`, the Potency result is “inactive”.

For `O=[N+]([O-])c1ccccc1O`, the Potency entry is “inactive”.

As for `CC[N+](CC)(CC)CC`, the Potency entry was “inactive”.

With `O=c1[nH]c(=O)n(Cl)c(=O)n1Cl`, the Potency result is “inactive”.

As to `CCCCn1cc[n+](C)c1`, the Potency result is “inactive”.

Consider `CC[N+]1(C)CCCC1`, for which the Potency entry was “inactive”.

Turning to `O=C(O)CCl`, the Potency entry was “inactive”.

With `C1CCC(NC2CCCCC2)CC1`, the Potency entry is “inactive”.

Consider `CNC`, for which the Potency entry was “inactive”.

With `CCCC[N+]1(C)CCCC1`, the Potency entry is “inactive”.

For the molecule `CC(=O)[O][Hg][c]1ccccc1`, the Potency is 2.41 µM (active) and 3.86 µM (active) and 7.5 µM (active).

For `C[N+](C)(C)Cc1ccccc1`, the Potency entry is “inactive”.

For `Nc1ccc(-c2ccc(N)c(Cl)c2)cc1Cl`, the Potency is 54.5 µM (active).

`C[C@]12CCC(=O)C=C1CC[C@@H]1[C@@H]2CC[C@]2(C)C(=O)CC[C@@H]12`: the Potency entry was “inactive”.

Take `Oc1ccccc1-c1ccccc1`: the Potency result is “inactive”.

Take `O=S(=O)(O)O`: the Potency entry is “inactive”.

For the molecule `CCCC[n+]1ccc(C)cc1`, the Potency entry was “inactive and 68.2 µM (active)”.

Turning to `Nc1ccccc1`, the Potency result was “inactive”.

Regarding `CCCCCCn1cc[n+](C)c1`, the Potency result was “inactive”.

`OCCOc1ccccc1`: the Potency result was “inactive”.

Take `CCCC[n+]1ccccc1C`: the Potency entry was “inactive”.

Consider `CCC(=O)C(CC(C)N(C)C)(c1ccccc1)c1ccccc1` (stereo not given), for which the Potency entry is “inactive”.

In the case of `Oc1cccc2cccnc12`, the Potency was 2.74 µM (active) and 2.43 µM (active) and inactive.

For `O=C(O)C(Cl)(Cl)Cl`, the Potency entry is “inactive”.

`O=[N+]([O-])O`: the Potency result is “inactive”.

As to `CCNc1nc(Cl)nc(NCC)n1`, the Potency entry is “inactive”.

Turning to `CCCC[n+]1cccc(C)c1`, the Potency entry is “inactive”.

For `Cc1cc(Cl)ccc1N`, the Potency result was “inactive”.

With `CCCCCCCCCCCCCC[P+](CCCCCC)(CCCCCC)CCCCCC`, the Potency was 17.3 µM (active) and 24.5 µM (active).

As for `O=C(O)COc1ccc(Cl)cc1Cl`, the Potency entry was “inactive”.

Turning to `Cc1cc(Cl)ccc1OCC(=O)O`, the Potency entry is “inactive”.

In the case of `O=P1(N(CCCl)CCCl)NCCCO1` (stereo not given), the Potency result was “inactive”.

On to `CC(=O)O`, for which the Potency result was “inactive”.

Turning to `Nc1ccc(-c2ccc(N)cc2)cc1`, the Potency entry was “inactive”.

Regarding `Cc1cc(-c2ccc(N)c(C)c2)ccc1N`, the Potency entry is “inactive”.

`C=CCOC(Cn1ccnc1)c1ccc(Cl)cc1Cl` (stereo not given): the Potency is 30.7 µM (active) and 48.6 µM (active) and 29.8 µM (active).

With `CCCC[n+]1ccccc1`, the Potency result was “inactive”.

As to `CCCCCCCCCCCC(=O)O`, the Potency result was “inactive”.

Consider `CN(C)[C@@H]1C(=O)C(C(N)=O)=C(O)[C@@]2(O)C(=O)C3=C(O)c4c(O)cccc4[C@@](C)(O)[C@H]3[C@H](O)[C@@H]12`, for which the Potency entry was “inactive”.
